Among the test systems are T-47D breast; BT-549 breast; MDA-MB-435 melanoma; SW-620 colon; MCF7 breast; HCT-116 colon; HCC-2998 colon; KM12 colon.
Holding throughout (assay): NCI-60 one-dose screen, 48 h (100 = growth as untreated, 0 = no growth, -100 = all killed)
Holding throughout (conditions): 10 µM unless noted

About 83,000 compounds went through this panel and 20% of them were active in at least one assay; those are over-represented in the sample as a whole.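 96-well plates, one dose, 48 hours. Percent growth reported; active if below 10.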 Unmarked numbers belong to inactive results. Activity calls are given as the source filed them.

Turning to `CCOC(=O)NC(=S)n1oc(=O)c2ccccc21`, the growth was 99.2% in the assay with T-47D breast; 111% in the assay on BT-549 breast; 101% in the assay with MDA-MB-435 melanoma; 97.5% in the assay on SW-620 colon; 100% in the assay on MCF7 breast; 101% in the assay on HCT-116 colon. Also, the results for the growth in the assay on HCC-2998 colon and with KM12 colon were 101% and 103%, respectively.
For `CN(C)c1ccc(CNCCO)cc1`, the growth in the assay with T-47D breast was 55.5%; with BT-549 breast, 75.7%; in the assay with MDA-MB-435 melanoma it was 102%; in the assay on SW-620 colon, 94.5%; in the assay with MCF7 breast, 94%; in the assay with HCT-116 colon, 72.1%. Also, the growth in the assay on HCC-2998 colon was 109%; with KM12 colon, 105%.
`COc1ccc(C2C3=C(COC3=O)N(CCO)c3cc4c(cc32)OCO4)cc1OC` (configuration not stated): the growth was 87.5% with T-47D breast; 80.5% with BT-549 breast; 5.99% (active) in the assay on MDA-MB-435 melanoma; 61.6% in the assay on SW-620 colon; 64.3% in the assay with MCF7 breast; 68.6% in the assay on HCT-116 colon. Further, the results for the growth with HCC-2998 colon and in the assay on KM12 colon were 74.5% and 62.4%, respectively.
As to `Nc1nc(N(Cc2ccccc2)c2ccccc2)c2cn[nH]c2n1`, the growth in the assay with T-47D breast was 44.4%; with BT-549 breast, 68.2%; in the assay with MDA-MB-435 melanoma it was 9.3% (active); in the assay on SW-620 colon it was 25%; in the assay with MCF7 breast, 43.8%; in the assay on HCT-116 colon, 40.9%. The values for the growth in the assay on HCC-2998 colon and with KM12 colon were 71.2% and 35.1%, respectively.
As for `COc1ccc(/C=C(/C(=O)N2CCNCC2)c2cc(OC)c(OC)c(OC)c2)cc1O`, the growth was 31.6% in the assay with T-47D breast; 58.5% with BT-549 breast; -45% (active) with MDA-MB-435 melanoma; 35.1% in the assay on SW-620 colon; 23% in the assay with MCF7 breast; 19.8% in the assay on HCT-116 colon. In addition, the values for the growth in the assay with HCC-2998 colon and in the assay with KM12 colon were 78.4% and 21.3%, respectively.
As to `CCn1cc(Cc2cc(C(=O)Nc3cc4cc(OC)c(OC)cc4c(C)n3)ccc2Cl)cn1`, the growth in the assay with T-47D breast was 19.8%; with BT-549 breast it was 17.3%; with MDA-MB-435 melanoma, 2.12% (active); in the assay with SW-620 colon, 38.3%; with MCF7 breast it was 18.5%; in the assay with HCT-116 colon, 10.3%. Besides, the growth in the assay on HCC-2998 colon is 65.1%; with KM12 colon it was 37.7%.
Turning to `N#Cc1c(-c2ccc(Cl)cc2)nc(NN=Cc2ccc[nH]2)nc1N1CCOCC1`, the growth in the assay with T-47D breast was 64.9%; in the assay on BT-549 breast, 16.9%; in the assay with MDA-MB-435 melanoma, 94.7%; with SW-620 colon, 89.2%; in the assay on MCF7 breast it was 70.7%; in the assay with HCT-116 colon, 90.1%. For the same molecule, the growth was 94.1% in the assay on HCC-2998 colon and 36.5% in the assay on KM12 colon.
For the molecule `C#CCOc1cccc(Nc2ncnc3c2ncn3C2CCN(C(=O)CCl)C2)c1` (configuration not stated), the growth in the assay on T-47D breast is -45.2% (active); with BT-549 breast it was -62.5% (active); in the assay with MDA-MB-435 melanoma, -23.8% (active); in the assay on SW-620 colon, -64.2% (active); in the assay with MCF7 breast it was -50.9% (active); in the assay with HCT-116 colon, 1.32% (active). Also, the growth was -22.8% (active) in the assay on HCC-2998 colon and 23.7% with KM12 colon.
For `COc1ccc(Oc2ccc(/C=C/C(=O)c3ccc(OC)c(OC)c3)cc2)cc1`, the growth was 60.8% in the assay on T-47D breast; 85.3% in the assay with BT-549 breast; 90.3% with MDA-MB-435 melanoma; 83.9% in the assay on SW-620 colon; 56.3% in the assay with MCF7 breast; 69.3% in the assay with HCT-116 colon. Moreover, the figures for the growth with HCC-2998 colon and with KM12 colon were 104% and 79%, respectively.
For `Nc1nc(N)c2c(n1)NC(c1cccc(Nc3ccnc4cc(C(F)(F)F)ccc34)c1)CC(c1ccc3c(c1)OCO3)=N2` (configuration not stated), the growth is 90.6% with T-47D breast; 112% in the assay with BT-549 breast; 9.59% (active) with MDA-MB-435 melanoma; 54.6% in the assay on SW-620 colon; 33.3% in the assay with MCF7 breast; 39.9% in the assay with HCT-116 colon. For the same molecule, the growth with HCC-2998 colon is 75.7%; in the assay on KM12 colon, 38.6%.
Consider `CCOC(=O)C1=C(CCl)N(C)C(=O)NC1c1ccc2c(c1)OCO2` (configuration not stated), for which the growth in the assay with T-47D breast was 35.6%; in the assay on BT-549 breast, 37.8%; in the assay with MDA-MB-435 melanoma, 26.6%; with SW-620 colon it was 8.16% (active); in the assay with MCF7 breast, 51.8%; with HCT-116 colon, 19.1%. The growth in the assay with HCC-2998 colon is 94.6%; in the assay with KM12 colon, 73.1%.
Consider `Cc1ccc2c(/C=C/C(=O)c3cc(CN4CCOCC4)c(O)c4nc(C)ccc34)cc(CN3CCOCC3)c(O)c2n1`, for which the growth with T-47D breast is 9.26% (active); in the assay on BT-549 breast it was 12.8%; in the assay with MDA-MB-435 melanoma, -62.6% (active); with SW-620 colon, 1.06% (active); in the assay with MCF7 breast, 4.69% (active); with HCT-116 colon it was -22.9% (active). The values for the growth in the assay on HCC-2998 colon and in the assay with KM12 colon were 22.7% and -59.3% (active), respectively.
As to `CS(=O)(=O)Nc1cc(-c2ccc3ncnc(Nc4ccc5c(cnn5Cc5ccccc5F)c4)c3c2)cnc1Cl`, the growth with T-47D breast is -4.36% (active); in the assay with BT-549 breast it was 14.6%; with MDA-MB-435 melanoma it was 43.6%; with SW-620 colon it was 46.8%; in the assay on MCF7 breast it was 13.9%; in the assay on HCT-116 colon, 60.4%. For the same molecule, the growth with HCC-2998 colon is 59.3%; in the assay on KM12 colon it was 71.5%.
On to `O=S(=O)(NCCNc1nccc(-c2c(-c3ccc(F)c(O)c3)nc3sccn23)n1)c1ccc(Cl)cc1`, for which the growth in the assay with T-47D breast is 2.76% (active); in the assay on BT-549 breast it was 29.9%; in the assay on MDA-MB-435 melanoma it was 3.65% (active); in the assay with SW-620 colon, 52.3%; in the assay on MCF7 breast it was 13.5%; with HCT-116 colon it was 16.7%. Besides, the growth in the assay on HCC-2998 colon was 59.6%; in the assay on KM12 colon, 12.6%.

Values taken from PubChem BioAssay (NCI).
